These results are taken from article PMC5540273 (PLoS ONE, 2017).
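Also: kd values determined as follow-up on hits from a single-replicate KINOMEscan panel screen.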

The first assay deals with AURKB.
As usually defined, the Kd is the constant that tells how readily two partners part at equilibrium. Read a low Kd as a tighter complex. `Cn1ccc2ncnc(Oc3ccc(NC(=O)Nc4ccccc4)cc3)c21` returned a Kd of 110 nM.
The compound `Cn1ccc2ncnc(Oc3ccc(Nc4nc5ccccc5[nH]4)cc3)c21` registered a Kd of 59 nM. This Kd is about 1.9-fold lower than that of the compound before.
For `COc1ccc(CNC(=O)NC2CCN(c3ccnc(Nc4cc(OC)c(OC)c(OC)c4)n3)C2)cc1` (stereo not drawn) [GSK1379748], the dissociation constant (Kd) was determined as 330 nM.
For the compound `Cn1cncc1-c1ccc2ncnc(Nc3ccc(OCc4ccccc4)cc3)c2c1` [GW320571], the Kd is above 10000 nM.
As to `COc1cc(Nc2nccc(N3CCC(NC(=O)Nc4cc(C)ccc4C)C3)n2)cc(OC)c1OC` (stereo not drawn) [GSK1379762], the dissociation constant Kd worked out at 240 nM.
Compound `O=C(Nc1ccc2c(c1)OCO2)NC1CCN(c2ccnc(Nc3ccc(F)cc3)n2)C1` (stereo not drawn) [GSK1379724] yielded a dissociation constant Kd of 6900 nM.
Turning to `Cc1ccc(C(=O)Nc2ccc(Nc3ccnc4cc(-c5ccccn5)ccc34)cc2O)cc1.Cl` [GW440146], the affinity, expressed as Kd, was 290 nM.

In the next assay the test system is AURKC.
For `Cn1ccc2ncnc(Oc3ccc(NC(=O)Nc4ccccc4)cc3)c21`, the dissociation constant Kd was found to be 110 nM. This lies in the sub-micromolar range.
The same measure, in the same setting: for `COc1cc2ncn(-c3cc(OCC4CCCO4)c(C(N)=O)s3)c2cc1OC` (stereo not drawn) [GSK204607] the value was above 10000 nM; for `COc1cc(Nc2nccc(N3CCC(NC(=O)Nc4cc(C)ccc4C)C3)n2)cc(OC)c1OC` (stereo not drawn) [GSK1379762], 200 nM; for `COc1cccc(-c2cc(-c3c[nH]nc3-c3ccccn3)ccn2)c1` [GW680338], above 10000 nM.
Same read-out and setting: as for `Cc1ccc(C(=O)Nc2ccc(Nc3ccnc4cc(-c5ccccn5)ccc34)cc2O)cc1.Cl` [GW440146], the figure is 500 nM.
